Test results as given in PubChem BioAssay (NCI).
Compounds without any hit were thinned out: in the full panel of roughly 79,000, 15% have a hit. A number with no mark means an inactive call. Active and inactive are the calls of the source. No stated cut-off is given here; in the data, active means growth inhibition above about 70%; inactive means the rest.

Test: NCI Yeast Anticancer Drug Screen. Data for the rad50 strain (AID 155);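 further: 0% = growth of vehicle-only cultures of the same strain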
Details: S. cerevisiae rad50 strain growth inhibition; at 50.0 µM; active compounds read high
How it was run: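 Genetically altered yeast (DNA repair pathway); compound treatment; growth inhibition vs vehicle ctrl.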

Compared with `O=C1OC(c2ccccc2)(C2(c3ccccc3)C=C(c3ccccc3)C(=O)O2)C=C1c1ccccc1` (stereo not given), `CC(C)(C)c1cc(C(C)(C)C)c(P(C(O[Si](C)(C)C)=C(c2ccccc2)c2ccccc2)C(O[Si](C)(C)C)=C(c2ccccc2)c2ccccc2)c(C(C)(C)C)c1` is lower in growth inhibition: 39.2% for the first, -14.7% for the second.

Compared with `CCN(CC)CCCNc1ccc([N+](=O)[O-])c2nc3ccccc3c(N)c12`, `Nc1c2ccccc2nc2c(C(=O)Nc3ccc(S(N)(=O)=O)cc3)cccc12` is lower in growth inhibition: 21.4% for the first, 16.4% for the second.

Compared with `Nc1cc(=O)[nH]c(N)n1`, `Cc1[nH]nc(C(=O)O)c1N` is lower in growth inhibition: 10.2% for the first, -18.2% for the second.

Going from `CC1(C)OC(=O)C(=CN(C2CCCCC2)C2CCCCC2)C(=O)O1` to `COC(=O)C1(C(=O)OC)C2CCCCC21` (stereo not given), the growth inhibition rises from -6.45% to 4.65%.

Compared with `CCCCCCCCCCCC(=O)OC(C)CO` (stereo not given), `CCCCCCCCCCCCCCCCOc1ccc(Sc2ccc([N+](=O)[O-])cc2)cc1` is higher in growth inhibition: -3.9% for the first, 44.5% for the second.

First: N#C/C(=C\c1c[nH]c2ccccc12)C(=O)c1ccc(O)c(O)c1
Second: O=C(O)CCc1cccc2c(=O)cc(-c3ccccc3)oc12
The growth inhibition of the first is higher: -6.55% for the first, -10.3% for the second.

First: CCOC(=O)CCCCCOC1CCCCO1 (stereo not given)
Second: CCOC(=O)c1c(N)sc2c1C(C(=O)OCC)CCCC2 (stereo not given)
The growth inhibition of the first is higher: 7.4% for the first, -11.1% for the second.

First: COc1c2ccoc2cc2oc(=O)ccc12
Second: COc1ccc(C(C)=O)cc1CCCO
The growth inhibition of the first is higher: 10% for the first, -1.55% for the second.

Going from `OC(c1ccccc1)(c1ccccc1)C1CC1` to `CNC(=O)C(c1ccccc1)C(O)c1ccccc1` (stereo not given), the growth inhibition rises from 6.2% to 10.8%.

Compared with `CC(C)=C1C2CCC1[C@H](COS(C)(=O)=O)[C@@H]2COS(C)(=O)=O`, `COC(=O)C12OCC34C(CC5C(C)CC(=O)C(O)C5(C)C3C(O)C1O)OC(=O)C(OC(C)=O)C24` (stereo not given) is higher in growth inhibition: -6.7% for the first, 31.2% for the second.

Going from `CN1CCN(c2ccncc2S(=O)(=O)N2CCN(C)CC2)CC1` to `CC(C)C(=O)c1ccccc1Cl`, the growth inhibition rises from -17.2% to 2.85%.

First: CN(CC(=O)c1ccc(I)cc1)Cc1ccccc1
Second: O=C(Oc1ccc(OC(=O)c2ccc([N+](=O)[O-])cc2)cc1)c1ccccc1
The growth inhibition of the first is higher: 28.1% for the first, 9.85% for the second.

Going from `CCCCOC(=O)/C=C\C(=O)NC(=O)NC(C)(C)C` to `CC(C)/C=C(\C#N)C(=O)O`, the growth inhibition rises from -7.55% to -3.2%.

First: Cc1ccc(CSCc2c(CSCc3ccc(C)cc3)c(CSCc3ccc(C)cc3)c(CSCc3ccc(C)cc3)c(CSCc3ccc(C)cc3)c2CSCc2ccc(C)cc2)cc1
Second: CC1C[P+](c2ccccc2)(c2ccccc2)Cc2ccccc21 (stereo not given)
The growth inhibition of the first is lower: -6% for the first, 3.4% for the second.

Compared with `c1ccc2cc3ccccc3cc2c1`, `S=C(Nc1ccccc1)Nc1ccccn1` is higher in growth inhibition: 5.75% for the first, 10.1% for the second.

Going from `CCOc1cc2c(cc1Cc1ccc3c(c1)OCO3)OCO2` to `Cc1cccc(N=Nc2ccc(O)c(CN(C)C)c2)c1`, the growth inhibition falls from -8.15% to -17%.

First: CSC1(C)C(=O)Nc2cc([N+](=O)[O-])ccc21 (stereo not given)
Second: Cc1cccc(SC(=O)Nc2cc([N+](=O)[O-])ccc2Cl)c1
The growth inhibition of the first is lower: 1.7% for the first, 6.9% for the second.

First: CC1(C)C(=O)NC(=O)N1CO
Second: C/C(CC(C)C)=N\NC(=O)Nc1ccccc1Cl
The growth inhibition of the first is higher: 27.1% for the first, 4.5% for the second.

Going from `C1CCC2(CC1)SCCS2` to `CSc1nc2ncnc(N(C)C)c2[nH]1`, the growth inhibition falls from 2% to 1.1%.

In the case of `NC(=S)NNC(N)=S`, the growth inhibition is reported as 2.2%.

For `CC(C(c1ccccc1)C(Br)C(=O)c1ccccc1)[N+](=O)[O-]` (stereo not given), the growth inhibition was 96.5% (active).

Test: NCI Yeast Anticancer Drug Screen. Data for the mec2-1 strain (AID 157)
Details: S. cerevisiae mec2-1 strain, at 50.0 µM, active compounds read high
How it was run: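 Strain: mec2-1 (DNA repair/cell cycle alteration). Compound exposure, then growth measured; inhibition expressed relative to vehicle.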

Going from `O=C1OC(c2ccccc2)(C2(c3ccccc3)C=C(c3ccccc3)C(=O)O2)C=C1c1ccccc1` (stereo not given) to `CC(C)(C)c1cc(C(C)(C)C)c(P(C(O[Si](C)(C)C)=C(c2ccccc2)c2ccccc2)C(O[Si](C)(C)C)=C(c2ccccc2)c2ccccc2)c(C(C)(C)C)c1`, the growth inhibition falls from -3% to -8.45%.

Compared with `CCN(CC)CCCNc1ccc([N+](=O)[O-])c2nc3ccccc3c(N)c12`, `Nc1c2ccccc2nc2c(C(=O)Nc3ccc(S(N)(=O)=O)cc3)cccc12` is lower in growth inhibition: -0.2% for the first, -8.9% for the second.

First: Nc1cc(=O)[nH]c(N)n1
Second: Cc1[nH]nc(C(=O)O)c1N
The growth inhibition of the first is lower: -23.9% for the first, -20.6% for the second.

Going from `CC1(C)OC(=O)C(=CN(C2CCCCC2)C2CCCCC2)C(=O)O1` to `COC(=O)C1(C(=O)OC)C2CCCCC21` (stereo not given), the growth inhibition rises from -6.6% to 9.3%.

Compared with `CCCCCCCCCCCC(=O)OC(C)CO` (stereo not given), `CCCCCCCCCCCCCCCCOc1ccc(Sc2ccc([N+](=O)[O-])cc2)cc1` is higher in growth inhibition: -10.9% for the first, 4.2% for the second.

Going from `N#C/C(=C\c1c[nH]c2ccccc12)C(=O)c1ccc(O)c(O)c1` to `O=C(O)CCc1cccc2c(=O)cc(-c3ccccc3)oc12`, the growth inhibition falls from 0.25% to -1.7%.

First: CCOC(=O)CCCCCOC1CCCCO1 (stereo not given)
Second: CCOC(=O)c1c(N)sc2c1C(C(=O)OCC)CCCC2 (stereo not given)
The growth inhibition of the first is higher: 18.2% for the first, 7.5% for the second.

First: COc1c2ccoc2cc2oc(=O)ccc12
Second: COc1ccc(C(C)=O)cc1CCCO
The growth inhibition of the first is lower: -7.1% for the first, 5.85% for the second.

Going from `OC(c1ccccc1)(c1ccccc1)C1CC1` to `CNC(=O)C(c1ccccc1)C(O)c1ccccc1` (stereo not given), the growth inhibition rises from -6.9% to -3.7%.

Going from `CC(C)=C1C2CCC1[C@H](COS(C)(=O)=O)[C@@H]2COS(C)(=O)=O` to `COC(=O)C12OCC34C(CC5C(C)CC(=O)C(O)C5(C)C3C(O)C1O)OC(=O)C(OC(C)=O)C24` (stereo not given), the growth inhibition rises from 6.5% to 44.4%.

First: CN1CCN(c2ccncc2S(=O)(=O)N2CCN(C)CC2)CC1
Second: CC(C)C(=O)c1ccccc1Cl
The growth inhibition of the first is lower: -12.7% for the first, -7.05% for the second.

Compared with `CN(CC(=O)c1ccc(I)cc1)Cc1ccccc1`, `O=C(Oc1ccc(OC(=O)c2ccc([N+](=O)[O-])cc2)cc1)c1ccccc1` is lower in growth inhibition: -1.25% for the first, -2.25% for the second.

First: CCCCOC(=O)/C=C\C(=O)NC(=O)NC(C)(C)C
Second: CC(C)/C=C(\C#N)C(=O)O
The growth inhibition of the first is higher: 1.2% for the first, -13.5% for the second.

Compared with `Cc1ccc(CSCc2c(CSCc3ccc(C)cc3)c(CSCc3ccc(C)cc3)c(CSCc3ccc(C)cc3)c(CSCc3ccc(C)cc3)c2CSCc2ccc(C)cc2)cc1`, `CC1C[P+](c2ccccc2)(c2ccccc2)Cc2ccccc21` (stereo not given) is higher in growth inhibition: 0.9% for the first, 9.75% for the second.

Compared with `c1ccc2cc3ccccc3cc2c1`, `S=C(Nc1ccccc1)Nc1ccccn1` is lower in growth inhibition: 10.7% for the first, -29.6% for the second.

First: CCOc1cc2c(cc1Cc1ccc3c(c1)OCO3)OCO2
Second: Cc1cccc(N=Nc2ccc(O)c(CN(C)C)c2)c1
The growth inhibition of the first is lower: -11.8% for the first, 8.9% for the second.

First: CSC1(C)C(=O)Nc2cc([N+](=O)[O-])ccc21 (stereo not given)
Second: Cc1cccc(SC(=O)Nc2cc([N+](=O)[O-])ccc2Cl)c1
The growth inhibition of the first is lower: -11.1% for the first, 4.4% for the second.

Compared with `CC1(C)C(=O)NC(=O)N1CO`, `C/C(CC(C)C)=N\NC(=O)Nc1ccccc1Cl` is higher in growth inhibition: 2.4% for the first, 5.7% for the second.

First: C1CCC2(CC1)SCCS2
Second: CSc1nc2ncnc(N(C)C)c2[nH]1
The growth inhibition of the first is lower: -18.4% for the first, -11.8% for the second.

In the case of `NC(=S)NNC(N)=S`, the growth inhibition is reported as -12.9%.

For `CC(C(c1ccccc1)C(Br)C(=O)c1ccccc1)[N+](=O)[O-]` (stereo not given), the growth inhibition was 93.2% (active).
